Reference: the supplement of paper PMC12669032

Tests used:
Assay in all cases: growth AUC relative to DMSO control (median of replicates) (fraction); higher = more growth (less inhibition), active = hit call of the paper
Conditions in all cases: 20 µM; 24 h;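 active = AUC reduced over 20% with Padj below 0.05 in at least 2 of 3 replicates; inactive = otherwise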
Coprococcus comes = test system: Coprococcus comes
Summary of the method: (§1)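 Each value is the median of three biological replicates, grown on separate days, of a gut bacterial monoculture incubated anaerobically at 37 °C in mGAM with 20 µM compound (1% DMSO). Cultures started at OD600 0.05 and were read at OD600 hourly for 24 h, with the minimum OD set to 0. Area under the growth curve was normalised to the plate median of solvent-only wells, or to row and column medians on the industrial chemical plate.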

Escherichia coli ED1a = test system: Escherichia coli ED1a
Summary of the method: as §1

Escherichia coli IAI1 = test system: Escherichia coli IAI1
Summary of the method: as §1

Eubacterium rectale = test system: Eubacterium rectale
Summary of the method: as §1

[1] = test system: Fusobacterium nucleatum subsp. animalis
Summary of the method: as §1

Lactobacillus gasseri = test system: Lactobacillus gasseri
Summary of the method: as §1

Lactobacillus paracasei = test system: Lactobacillus paracasei
Summary of the method: as §1

Odoribacter splanchnicus = test system: Odoribacter splanchnicus
Summary of the method: as §1

[2] = test system: Parabacteroides distasonis
Summary of the method: as §1

Parabacteroides merdae = test system: Parabacteroides merdae
Summary of the method: as §1

Roseburia intestinalis = test system: Roseburia intestinalis
Summary of the method: as §1

Streptococcus salivarius = test system: Streptococcus salivarius
Summary of the method: as §1

Measured: growth AUC

COCCN(C(=O)CO)c1c(C)cccc1C(=O)O
inactive: Coprococcus comes 0.972 | Escherichia coli ED1a 0.976 | Escherichia coli IAI1 0.956 | Eubacterium rectale 1.09 | [1] 0.968 | Lactobacillus gasseri 0.811 | Lactobacillus paracasei 0.996 | Odoribacter splanchnicus 1 | [2] 0.904 | Parabacteroides merdae 0.986 | Roseburia intestinalis 1.01 | Streptococcus salivarius 0.965

CN(C)C(N)=O
inactive: Coprococcus comes 0.993 | Escherichia coli ED1a 1.01 | Escherichia coli IAI1 0.953 | Eubacterium rectale 0.967 | [1] 1.01 | Lactobacillus gasseri 0.983 | Lactobacillus paracasei 1.03 | Odoribacter splanchnicus 1.03 | [2] 0.968 | Parabacteroides merdae 1.01 | Roseburia intestinalis 0.996 | Streptococcus salivarius 1.02

O=C(O)CCCc1c[nH]c2ccccc12
inactive: Coprococcus comes 1.01 | Escherichia coli ED1a 0.955 | Escherichia coli IAI1 0.962 | Eubacterium rectale 1.07 | [1] 0.971 | Lactobacillus gasseri 0.832 | Lactobacillus paracasei 0.884 | Odoribacter splanchnicus 0.989 | [2] 0.922 | Parabacteroides merdae 0.984 | Roseburia intestinalis 0.96 | Streptococcus salivarius 1

CCc1cccc(C)c1N(C(=O)C(=O)O)C(C)COC (centres undefined)
inactive: Coprococcus comes 1.02 | Escherichia coli ED1a 0.992 | Escherichia coli IAI1 0.987 | Eubacterium rectale 0.979 | [1] 1.01 | Lactobacillus gasseri 0.977 | Lactobacillus paracasei 0.852 | Odoribacter splanchnicus 1.04 | [2] 1.02 | Parabacteroides merdae 1.01 | Roseburia intestinalis 0.982 | Streptococcus salivarius 1

O=S(=O)(Oc1ccc(Cl)cc1)c1ccccc1
inactive: Coprococcus comes 0.997 | Escherichia coli ED1a 0.981 | Escherichia coli IAI1 0.967 | Eubacterium rectale 0.874 | [1] 0.872 | Lactobacillus gasseri 0.99 | Lactobacillus paracasei 1.08 | Odoribacter splanchnicus 0.987 | [2] 0.974 | Parabacteroides merdae 0.957 | Roseburia intestinalis 0.988 | Streptococcus salivarius 0.955

N#Cc1ccc(CC(=NNC(=O)Nc2ccc(OC(F)(F)F)cc2)c2cccc(C(F)(F)F)c2)cc1 (mixture of isomers)
inactive: Coprococcus comes 0.991 | Escherichia coli ED1a 0.986 | Escherichia coli IAI1 1.02 | Eubacterium rectale 0.963 | [1] 1.12 | Lactobacillus gasseri 1.15 | Lactobacillus paracasei 0.959 | Odoribacter splanchnicus 1.02 | [2] 0.999 | Parabacteroides merdae 0.936 | Roseburia intestinalis 0.954 | Streptococcus salivarius 1.02

COC(=O)CCCOc1ccc(Cl)cc1Cl
inactive: Coprococcus comes 0.968 | Escherichia coli ED1a 0.983 | Escherichia coli IAI1 0.958 | Eubacterium rectale 1.1 | [1] 0.966 | Lactobacillus gasseri 0.916 | Lactobacillus paracasei 0.916 | Odoribacter splanchnicus 0.925 | [2] 0.791 | Parabacteroides merdae 0.97 | Roseburia intestinalis 0.887 | Streptococcus salivarius 0.931

CC(C)c1cccc2c(=O)c3ccccc3sc12
inactive: Coprococcus comes 0.979 | Escherichia coli ED1a 1.03 | Escherichia coli IAI1 1.04 | Eubacterium rectale 1 | [1] 1.19 | Lactobacillus gasseri 0.968 | Lactobacillus paracasei 1.05 | Odoribacter splanchnicus 1.05 | [2] 0.952 | Parabacteroides merdae 0.885 | Roseburia intestinalis 1.02 | Streptococcus salivarius 1.05

Cc1c(C(=O)c2c[nH]n(C)c2=O)ccc(S(C)(=O)=O)c1C1=NOCC1
inactive: Coprococcus comes 1.02 | Escherichia coli ED1a 0.984 | Escherichia coli IAI1 0.981 | Eubacterium rectale 0.99 | [1] 0.972 | Lactobacillus gasseri 0.999 | Lactobacillus paracasei 0.954 | Odoribacter splanchnicus 1.04 | [2] 1.04 | Parabacteroides merdae 1 | Roseburia intestinalis 0.987 | Streptococcus salivarius 1.01

CC(Oc1ccc(Cl)cc1Cl)C(=O)NC(C)(C#N)C(C)C (centres undefined)
inactive: Coprococcus comes 1.02 | Escherichia coli ED1a 0.989 | Escherichia coli IAI1 1.01 | Eubacterium rectale 1.13 | [1] 0.972 | Lactobacillus gasseri 0.803 | Lactobacillus paracasei 0.997 | Odoribacter splanchnicus 0.838 | Parabacteroides merdae 0.981 | Roseburia intestinalis 0.968 | Streptococcus salivarius 0.918
active: [2] 0.65

O=[N+]([O-])c1ccc2c(c1)Cc1ccccc1-2
inactive: Coprococcus comes 0.98 | Escherichia coli ED1a 0.984 | Escherichia coli IAI1 0.989 | Eubacterium rectale 1.07 | [1] 0.897 | Lactobacillus gasseri 1.03 | Lactobacillus paracasei 0.998 | Odoribacter splanchnicus 0.982 | [2] 1.1 | Parabacteroides merdae 0.992 | Roseburia intestinalis 1.01 | Streptococcus salivarius 0.988

CCOC(=O)c1nc(C(Cl)(Cl)Cl)n(-c2ccc(Cl)cc2Cl)n1
inactive: Coprococcus comes 0.946 | Escherichia coli ED1a 1 | Escherichia coli IAI1 1.01 | Eubacterium rectale 0.961 | [1] 0.995 | Lactobacillus gasseri 1.02 | Lactobacillus paracasei 1 | Odoribacter splanchnicus 1 | [2] 0.899 | Parabacteroides merdae 0.965 | Roseburia intestinalis 0.949 | Streptococcus salivarius 0.992
